Assay outcomes deposited in PubChem BioAssay by several laboratories.
In the library only some 1.3% were active in any assay of this set; here they are far more common.
NR5A2 inv ag: suppresses constitutive activity of human LRH-1. HEK293T StAR-luciferase reporter, LRH-1 transfected, 24 h. inhibition, % at 3.6 µM. 360,000 compounds, 0.13% hits;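 active = inhibition above the mean inhibition of all tested compounds plus 3 SD, cut at about 73% in these data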;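 note: 0% = DMSO wells and 100% = reporter-only cells lacking LRH-1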
Gli-Sufu block: blocks Gli-Sufu signaling in a luciferase reporter; Sufu-KO-LIGHT fibroblasts, Gli luciferase reporter luminescence; inhibition, % at 5 µM; 340,000 compounds, 0.74% hits; AID 588413;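 active = inhibition above about 55%, limit read from the data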;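 note: 0% = DMSO-treated cells and 100% = wells with medium but no cells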
SRC1 inh: inhibitors of human steroid receptor coactivator 1 (SRC1); HEK293 GAL4-SRC1 luciferase reporter, luminescence; 360,000 compounds, 0.12% hits; inhibition, % at 3.6 µM; AID 588354; Q15788;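 active = inhibition above the campaign mean plus 3 SD, with each screening campaign given its own cutoff, cut at about 60% in these data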;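 note: 0% = DMSO treated cells and 100% = gossypol at 36 µM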
NCOA3 inh: human NCOA3 inhibition; Q9Y6Q9; HEK293 GAL4-SRC3 luciferase reporter, luminescence; inhibition, % at 3.6 µM; 360,000 compounds, 0.17% hits; AID 588352;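 active = inhibition above a per-campaign cutoff, the mean of all compounds plus 3 SD, cut at about 60% in these data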;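 note: 0% = DMSO-treated cells and 100% = gossypol-treated cells at 36 µM; higher means less SRC3-driven luciferase light from the GAL4 reporter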
NR2F2 inh: inhibitors of human COUP-TFII (NR2F2). P24468. HEK293T NGFI-A luciferase reporter, luminescence. inhibition, % at 8.6 µM. 370,000 compounds, 0.7% hits;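 active = inhibition above a per-plate cutoff, mean inhibition of test wells between control levels plus 3 SD, cut at about 38% in these data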;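 note: cells cotransfected with COUP-TFII expression vector driving the NGFI-A reporter; 0% = median of COUP-TF2 test wells and 100% = reporter-only cells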
NCOA2 inhibitor: inhibits human steroid receptor coactivator 2. Q15596. HEK293 GAL4-SRC2 luciferase reporter, luminescence. inhibition, % at 9 µM. 370,000 compounds, 0.17% hits. AID 651957;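 active = inhibition above the mean inhibition of all tested compounds plus 3 SD, set per campaign, cut at about 52% in these data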;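 note: 0% = DMSO treated cells and 100% = cells given Gossypol at 36 µM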
Gli antag conf: confirmation of Gli-SUFU pathway antagonists; AID 602428; Sufu-KO-LIGHT cells, Gli luciferase reporter, luminescence; 2,500 compounds, 40% hits; shares compounds with Gli-Sufu block; inhibition, % at 5 µM;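 active = mean inhibition at 5 µM reaching about 45%, limit read from the data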;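 note: plate controls were DMSO-treated cells for no effect and wells lacking cells for full effect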
Gli cytotox: cytotoxic in Gli-SUFU antagonist counter-screen | cytotoxicity, % at 5 µM | 2,500 compounds, 32% hits | shares compounds with Gli-Sufu block | Sufu-KO-LIGHT cells cytotoxicity, ATP luminescence;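 active = mean cytotoxicity at 5 µM above about 25%, limit read from the data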;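 note: cells exposed to compound overnight for roughly 16 to 18 hours; plate controls were DMSO wells with cells for no effect and medium without cells for full effect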
Wnt3a counter: inhibits Wnt3a reporter, counter-screen for Gli-SUFU antagonists; shares compounds with Gli-Sufu block; Wnt-LIGHT cells, Wnt3a-driven luciferase reporter, luminescence; inhibition, % at 6.25 µM; 2,500 compounds, 20% hits;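 active = mean inhibition above about 25%, limit read from the data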
* hit, by the source's call; / = no result shown.

SMILES	NR5A2 inv ag	Gli-Sufu block	SRC1 inh	NCOA3 inh	NR2F2 inh	NCOA2 inhibitor	Gli antag conf	Gli cytotox	Wnt3a counter
CCCC1C(=O)Nc2ccccc2N1C(=O)c1cccc(C)c1 (stereo not drawn)	4	71*	4	1	-5	4	16	17	-1
Cc1cc(-c2ccc(C)c(S(=O)(=O)NCCCN3CCN(c4ccccc4F)CC3)c2)on1	14	56*	8	6	31	10	39	13	0
COC(=O)[C@]1(C#N)CC(=O)N(Cc2ccc(Cl)cc2)[C@@H]1c1ccc(OC)cc1	/	/	/	/	-10	20	/	/	/
O=C(Oc1c(CN2CCOCC2)cc(Cl)c2cccnc12)c1ccccc1	-2	75*	10	23	-7	14	27	32*	-7
COc1ccc(OC(=O)N2C/C(=C/c3ccccc3)C(=O)/C(=C\c3ccccc3)C2)cc1	4	4	0	21	20	19	/	/	/
COc1ccc(S(=O)(=O)NC2CCCCCC2)cc1C(N)=O	-16	63*	-7	-13	4	21	7	25	-50
CCC(=O)Nc1ccc2c(c1)C(=O)N(C)[C@@H]1CC[C@@H](CC(=O)OC)O[C@H]1CO2	/	/	/	/	-13	1	/	/	/
O=[N+]([O-])c1nn(-c2ccc3c(c2)OCCO3)n(O)c1=Nc1ccc(Cl)cc1	20	57*	37	48	31	52	60*	17	44*
Cc1cc(C)c2nc(NNC(=O)c3ccc(S(=O)(=O)N4CCCC(C)C4)cc3)sc2c1 (stereo not drawn)	-25	58*	17	2	8	25	17	9	-8
CCC(C)[C@H]1CN=C(N)N1CC1CCCCC1 (stereo partly drawn)	/	65*	/	/	/	/	68*	26*	29*
COc1ccc(CNc2nc3ccccc3n2CCN2CCOCC2)cc1	-19	10	3	1	14	4	/	/	/
O=S(=O)(NCCc1ccccc1)c1ccc(-n2cnnn2)cc1	7	54	-29	0	-3	19	17	1	-4
COc1cccc(C=NNC(=O)C(C)SC(C)C(=O)NN=Cc2cccc(OC)c2)c1 (stereo not drawn)	-13	52	-1	-3	5	0	6	-14	-10
O=C(Nc1ccc2c(c1)OCO2)OC1CCC12CCC(c1ccccc1)CC2 (stereo not drawn)	/	/	/	/	-1	-30	/	/	/
Cc1cc[n+](C(C)C(=O)c2ccc(-c3ccccc3)cc2)cc1 (stereo not drawn)	37	82*	8	34	35	2	75*	27*	-12
COC(=O)CCC(=O)NC(=S)Nc1sc(C)c(C)c1C(N)=O	29	54	-28	14	-41	-2	50*	51*	-31
Cc1ccccc1N=Nc1ccc(O)c2ncccc12	4	18	12	7	-13	-2	/	/	/
COc1ccc(S[C@]2(C(=O)N(C)C)CC(=O)N(c3ccsc3)[C@@H]2c2ccc(OC)cc2)cc1	/	/	/	/	26	-6	/	/	/
O=C(NC1CCCc2ccccc21)c1cn2ccccc2n1 (stereo not drawn)	-8	1	-26	-12	11	-27	/	/	/
CC1=Nc2cccc3cccc(c23)N1C	-7	70*	-22	13	10	-6	89*	13	-19
COc1cccc(C(=O)NCCN2C(=O)C3C4C=CC(C4)C3C2=O)c1 (stereo not drawn)	/	/	/	/	-11	-13	/	/	/
O=C(NCCCn1ccnc1)/C(=C\c1cccnc1)NC(=O)c1ccco1	7	-3	4	14	2	6	/	/	/
CCC(C)(C)n1nnnc1C(c1cc2cc(OC)ccc2[nH]c1=O)N1CCc2ccccc21 (stereo not drawn)	12	17	-33	13	8	11	/	/	/
O=C(CCl)Nc1cc(S(=O)(=O)N2CCCCCC2)ccc1Cl	4	10	-51	-35	-12	7	/	/	/
COc1cc2c(cc1NC(=O)CSc1nnc(-c3cccnc3)n1-c1ccc(Br)cc1)oc1ccccc12	/	/	/	/	-20	6	/	/	/
